PubChem BioAssay AID1851 (National Center for Advancing Translational Sciences (NCATS), 2009)
Where “and” joins values, the source holds several entries; their conditions need not be identical. Equal entries are not always repeated. Screen size: about 16,000 compounds; about 5,100 (32%) were called active. Another 25% or so got no clear call; they are omitted. Calls follow the shape of the dose curve; as a rule, active = well fitted curve in the direction sought with a large enough effect; inconclusive = small, poorly fitted or top-dose-only effect, or effect the other way; inactive = no such curve, though single readings can be large or run the other way. Some of the results follow.

Biological target: Cytochrome P450 3A4 (Homo sapiens) (UniProt P08684)
Assay: Cytochrome panel assay with activity outcomes
Conditions: recombinant CYP, pro-luciferin dealkylation, luminescence, p450-cyp3a4; series mostly up to 57.1 µM
% is scaled to controls: 0 for no effect and ±100 for the full control effect.

Cytochrome P450 3A4 (Homo sapiens), sequence (P08684 whole entry, looked up): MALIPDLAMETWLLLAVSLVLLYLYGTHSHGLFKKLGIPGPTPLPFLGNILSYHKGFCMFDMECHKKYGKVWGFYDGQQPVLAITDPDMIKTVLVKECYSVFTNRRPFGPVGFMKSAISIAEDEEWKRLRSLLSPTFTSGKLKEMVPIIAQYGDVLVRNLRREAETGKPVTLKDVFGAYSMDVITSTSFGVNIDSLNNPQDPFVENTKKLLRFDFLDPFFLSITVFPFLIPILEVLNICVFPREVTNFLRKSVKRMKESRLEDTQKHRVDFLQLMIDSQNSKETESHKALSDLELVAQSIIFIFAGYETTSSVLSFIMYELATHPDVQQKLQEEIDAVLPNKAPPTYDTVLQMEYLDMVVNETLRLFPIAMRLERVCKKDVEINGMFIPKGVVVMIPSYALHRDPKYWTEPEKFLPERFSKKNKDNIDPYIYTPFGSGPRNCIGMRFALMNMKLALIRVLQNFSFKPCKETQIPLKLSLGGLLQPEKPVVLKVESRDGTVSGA

SMILES | AC50 | activity, negative = inhibition
CN(C)Cc1cc(C(C)(C)C)ccc1-c1ccc(C(C)(C)C)cc1CN(C)C | – | 5.04% [at 11.4 µM] (inactive)
COC(=O)[C@@H]1CC[C@H](C)[C@@H](c2ccc(C)cc2)N1C(=O)c1ccc(/C=N\O[C@@H](C)c2cn([C@H](CO)Cc3ccccc3)nn2)cc1 | 1.26 µM (active) and 3.16 µM (active) | –
O=C1[C@H]2CCn3c(=O)n(-c4ccccc4)c(=O)n3[C@H]2[C@H](O)[C@H]2O[C@@H]12 | – | -11.9% [at 11.4 µM] (inactive)
COc1ccc(CC(=O)NCCN2CCCC2)cc1 | inactive | –
COc1ccc2[nH]cc(CCNc3nc(-c4ccccc4OC)nc4ccccc34)c2c1 | 2.51 µM (active) | –
COc1ccc(C(C(=O)NC2CCCCC2)N(C(=O)CCCC(=O)Nc2ccccn2)c2ccc3c(c2)OCCO3)cc1 (centres undefined) | 1.26 µM (active) | –
Cc1cccc(NC(=S)NNC(=O)CC(C)O)c1C (centres undefined) | inactive | –
COc1cccc2c1OC[C@@H](CO)[C@H]2N(C)C(=O)Nc1ccc(Cl)cc1Cl | 14.1 µM (active) | –
COc1cccc([C@@H]2Oc3ccc(OC)cc3/C(=N/O[C@@H](C)c3cn([C@H]4COC[C@H]4O)nn3)[C@@H]2O)c1 | 3.16 µM (active) | –
COc1ncc2nc(-c3ccccc3)c(=O)n(C)c2n1 | inactive | –
COc1ccccc1CN1CCC2(CC1)CCN(C(=O)c1ccco1)CC2 | inactive | –
O=C(O)[C@@H]1CCCNC1 | inactive | –
O=C(c1cc2sccc2n1Cc1ccccc1)N1CCN(c2nc3ccccc3s2)CC1 | 0.631 µM (active) | –
COC(=O)CNC(=O)CCCCC(=O)NCC(=O)OC | inactive | –
COCCn1c(=O)c(C)nc2cnc(N(C)C)nc21 | inactive | –
COc1ccc2nc(SCC(=O)NN)cc(C)c2c1 | 2.82 µM (active) | –
O=C(c1ccco1)N1CCC[C@@]2(CCN(C(c3ccccc3)c3ccccc3)C2)C1 | 12.6 µM (active) | –
CN(C)c1ccc(-c2nccc(NCc3cccs3)n2)cc1 | 12.6 µM (active) | –
CC[C@H](CO)NCCN[C@@H](CC)CO | – | 4.95% [at 25.6 µM] (inactive)
CCC(NC(=O)c1ccccc1NC(=O)c1ccco1)C(=O)NC1CCCCC1 (centres undefined) | 6.31 µM (active) | –
CN(Cc1ccco1)c1ncnc2ccc(-c3ccoc3)cc12 | 25.1 µM (active) | –

SMILES | AC50 | activity, negative = inhibition
N=C(N)SCCCN | – | -9.75% [at 11.4 µM] (inactive)
CC(Oc1ccc(O)cc1)(P(=O)(O)O)P(=O)(O)O | inactive | –
Cc1ccccc1Cn1nc(C)c(NC(=O)c2sc3ccccc3c2Cl)c1C | 11.2 µM (active) | –
O=C1[C@H]2[C@H]3[C@H](O)[C@H](O)C/C(=N/OC[C@@H](O)COCc4ccco4)[C@@H]3CC[C@@H]2C(=O)N1C[C@@H]1CCCO1 | – | -23.9% [at 11.4 µM] (inactive)
C/C(CCC(=O)OC[C@@H]1O[C@H](C#Cc2ccccc2)C=C[C@@H]1Oc1ccc(C)cc1)=N/OC[C@@H](O)[C@H]1O[C@H]2OC(C)(C)O[C@H]2[C@@H]1O | 3.98 µM (active) | –
Cc1cc(C)c(-c2cc([C@H](C)O/N=C\[C@@H](C)[C@H](OCc3ccccc3)C(C)C)on2)c(C)c1 | – | -37.1% [at 11.4 µM] (inactive)
Cc1cccc(C(=O)NNC(=O)C2CCCO2)c1 (centres undefined) | inactive | –
CC(C)(C)NC(=O)Cn1nnc(-c2ccccc2NC(=O)c2cnccn2)n1 | 3.98 µM (active) | –
Cc1cc(C)cc(N2C(=O)CC(Sc3nnnn3-c3ccccc3)C2=O)c1 (centres undefined) | 2 µM (active) | –
O=S(=O)(c1ccccc1)N1CCC2(CCCN(Cc3ccncc3)C2)CC1 | 3.98 µM (active) | –
Cc1ccc2nc(SCC(=O)NCc3cccs3)c(C#N)cc2c1 | – | -9.74% [at 2.29 µM] (inactive)
COc1cc2c(CCNC(C)=O)c[nH]c2cc1Cl | 15.8 µM (active) | –
c1ccc(CN2c3ccccc3-c3nc4ccccc4n3C2c2ccccn2)cc1 (centres undefined) | 3.16 µM (active) | –
CON(C)C(=O)c1nnc2c(n1)[nH]c1ccccc12 | – | -23% [at 11.4 µM] (inactive)
Cc1ccc(C(=O)Nc2cc3c(oc2=O)CCCC3=O)cc1 | inactive | –
COc1ccc(CC(=O)NC(=S)Nc2ccc(S(=O)(=O)NC(C)(C)C)cc2)cc1 | 6.31 µM (active) | –
CC(C)(C)c1cc(Br)c(O)c(CN(Cc2cc(C(C)(C)C)cc(Br)c2O)C2CCCCC2)c1 | – | -3.9% [at 11.4 µM] (inactive)
CCn1c(C)[n+](CCCS(=O)(=O)[O-])c2cc(Cl)c(Cl)cc21 | inactive | –
O=C(c1ccncc1)N1CCC2(CC1)CCN(c1ccccn1)CC2 | inactive | –
COc1cccc(-c2[nH]nc3c2C(c2ccsc2)C(C#N)=C(N)O3)c1 (centres undefined) | 7.08 µM (active) | –
c1ccc(SC(Sc2ccccc2)c2ccc3c(c2)OCO3)cc1 | 2.51 µM (active) | –

SMILES | AC50 | activity, negative = inhibition
CCOC(=O)c1cc(-c2ccc(Cl)cc2)nc2c1c(C)nn2CCC#N | 25.1 µM (active) | –
c1csc(CNc2ccnc(-c3ccc4c(c3)OCO4)n2)c1 | 1 µM (active) | –
COc1ccc(O[C@H]2C=C[C@@H](c3ccccc3)O[C@H]2COC(=O)CC/C(C)=N\O[C@@H](C)c2cn([C@H](CO)Cc3ccccc3)nn2)cc1 | 3.98 µM (active) and 5.01 µM (active) | –
CC(=O)OC[C@@H]1O[C@@H](O/N=C2/C[C@@H](O)[C@@H](O)[C@@H]3[C@@H]4C(=O)N(C(C)(C)C)C(=O)[C@H]4CC[C@@H]23)[C@H](OC(C)=O)[C@H](OC(C)=O)[C@@H]1OC(C)=O | – | -3.46% [at 11.4 µM] (inactive)
O=C(Nc1cc(C(F)(F)F)ccc1-n1cncn1)c1ccc(Br)cc1 | – | -10.9% [at 2.29 µM] (inactive)
CCCCCC(=O)N1CC2(CC(c3cccc(NC(=O)c4ccccc4)c3)=NO2)C[C@@H]1C(N)=O (some centres undefined) | 15.8 µM (active) | –
N#C/C(=C(\O)C(=O)O)c1ccc(-c2cccc3ccccc23)cc1 | – | -22% [at 11.4 µM] (inactive)
NC(=O)C(=O)O | inactive | –
NC[C@H]1O[C@H](n2cnc3c(N)ncnc32)C[C@@H]1O | – | -10.5% [at 11.4 µM] (inactive)
CC(=O)Nc1c(S(=O)(=O)c2ccccc2)c2nc3ccccc3nc2n1Cc1ccccc1 | 4.47 µM (active) | –
CNC(=O)COC(=O)c1cc2c(C)nn(-c3ccc(F)cc3)c2s1 | inactive | –
OCCNc1nc(SCc2ccccc2)nc2sc3c(c12)CCC3 | – | -25% [at 11.4 µM] (inactive)
COc1ccccc1NC(=O)N1CCCC1C(=O)NCc1ccc2c(c1)OCO2 (centres undefined) | 0.355 µM (active) | –
O=C1[C@H]2[C@H]3[C@H](O)[C@H](O)C/C(=N/OCc4ccccc4)[C@H]3CC[C@@H]2C(=O)N1C[C@@H]1CCCO1 | – | -11.3% [at 11.4 µM] (inactive)
COC(=O)c1c(-c2cc(OC)c(OC)c(OC)c2)c2ccc(OCc3ccccn3)cc2c(=O)n1-c1ccc(N)cc1 | 0.398 µM (active) | –
COc1ccc2[nH]c(=O)c(NC(N)=S)nc2c1 | inactive | –
Cc1cc(Cl)ccc1OCC(=O)Nc1nc(N)nc(N)n1 | – | -4.83% [at 11.4 µM] (inactive)
O=C(CCN1C(=O)S/C(=C\c2ccccc2)C1=O)Nc1ccc(S(=O)(=O)Nc2nccs2)cc1 | 5.01 µM (active) | –
COc1ccccc1CNc1ncnc2ccc(-c3ccccc3C#N)cc12 | 3.98 µM (active) | –
CC1(C)Cc2c(sc3nc(SCC(=O)NCc4ccccc4)n(-c4ccccc4)c(=O)c23)CS1 | 3.55 µM (active) | –
Cc1ccc(S(=O)(=O)c2c(C)nn(C(C)(C)C)c2OC(=O)c2cccs2)cc1 | 2.24 µM (active) | –

SMILES | AC50 | activity, negative = inhibition
CCOC(=O)C1=C(c2ccccc2)N=c2s/c(=C\c3cccc(O)c3)c(=O)n2C1c1cccs1 (centres undefined) | 15.8 µM (active) | –
CCCn1nnnc1-c1cc(Cl)cc(Cl)c1 | – | 29.9% [at 2.29 µM] (inactive)
CN1C(=C2C(=O)OC(C)(C)OC2=O)Sc2ccccc21 | inactive | –
CCCCOc1ccc(C(=O)N/C(=C\c2ccc(OC)cc2)C(=O)OCc2ccco2)cc1 | 3.98 µM (active) | –
COC(=O)c1ccccc1NC(=O)C1CCN(C(=O)c2ccc(OC)cc2)CC1 | 6.31 µM (active) | –
O=C1c2cccnc2C(O)N1C1CCCCC1 (centres undefined) | inactive | –
O=C1C[C@@H](O)[C@@H](O)[C@H]2[C@@H]3C(=O)N(C4CCCCC4)C(=O)[C@@H]3CC[C@H]12 | – | -5.08% [at 11.4 µM] (inactive) and -17.3% [at 11.4 µM] (inactive) and -26.5% [at 11.4 µM] (inactive)
Cn1cccc1C(=O)N1CCC2(CC1)CCN(c1ccccn1)CC2 | inactive | –
COCCn1c(=O)c(-c2ccc(Cl)cc2)nc2cnc(N(C)C)nc21 | inactive | –
CC(C)Oc1cccc(-n2c(CCc3c[nH]c4ccc(Br)cc34)nc3ccccc3c2=O)c1 | 3.98 µM (active) | –
S=C1SCN(Cc2ccccn2)CN1Cc1ccco1 | 20 µM (active) | –
O=S(=O)(O)c1ccc(-c2nnc(-c3ccccn3)nc2-c2ccc(S(=O)(=O)O)o2)o1 | – | 6.48% [at 11.4 µM] (inactive)
Cc1cnc(C(=O)OCC(=O)NC(C)C)cn1 | – | -1.72% [at 2.29 µM] (inactive)
C[C@@]12CC(=O)[C@@H]3[C@@H](CCC4=CC(=O)CC[C@]43C)[C@@H]1CC=C2CC(=O)O | – | -10.5% [at 11.4 µM] (inactive)
COC(=O)CSc1nnc(C)n1-c1cccc(OC)c1 | inactive | –
CCCn1c2c(c(O)c(C(=O)NCc3ccccc3)c1=O)CCCC2 | 17.8 µM (active) | –
Clc1ccc(CSc2nccn2Cc2ccccc2)cc1 | 7.08 µM (active) | –
Cc1sc2ccccc2[n+]1CCC(C)S(=O)(=O)[O-] (centres undefined) | inactive | –
CN(Cc1ccco1)c1ccnc(-c2cccnc2)n1 | 12.6 µM (active) | –
CCCC1c2c(ccc3ccccc23)Oc2ccc3ccccc3c21 | – | -11.1% [at 11.4 µM] (inactive)
COc1ccc(CNc2ccnc(-c3ccc4c(c3)OCO4)n2)c(OC)c1 | 1 µM (active) | –
